Experimental data as given in PubChem BioAssay AID1159580 (chemical genetic matrix, 2015).
The campaign covered roughly 5,500 compounds. About 2,000 (36%) were called active. Not shown: some 18% with an inconclusive outcome. Rule as the data show it: active = normalized growth mostly below about 0.91 (no sharp cut-off); inconclusive = no clear call, values can overlap the other calls; inactive = mostly above about 0.92. The list shows a part of the results.

Experiment: chemical genetic growth profiling, strain panel (AID 1159580);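 also: tested at 20 µM; growth read once vehicle control cultures reached saturation at 30 °C; 1 = growth at the plate median or of vehicle wells; lower values mean less growth of the strain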
Details: growth OD

Measured: normalized growth

COC1=CC(=O)OC(CCc2ccc(OC)c(OC)c2)C1 (stereo unspecified)
inactive: S. cerevisiae deletion strains, locus YAL013W, strain DEP1, stronger effect = lower value 0.988 | S. cerevisiae deletion strains, locus YBR021W, strain FUR4, stronger effect = lower value 0.991 | S. cerevisiae deletion strains, locus YBR229C, strain ROT2, stronger effect = lower value 1.01 | S. cerevisiae deletion strains, locus YCL029C, strain bik1, stronger effect = lower value 1.03 | S. cerevisiae deletion strains, locus YDL035C, strain GPR1, stronger effect = lower value 1.01 | S. cerevisiae deletion strains, locus YDL074C, strain BRE1, stronger effect = lower value 1.02 | S. cerevisiae deletion strains, locus YDL101C, strain DUN1, stronger effect = lower value 1.01 | S. cerevisiae deletion strains, locus YDL134C, strain PPH21, stronger effect = lower value 1 | S. cerevisiae deletion strains, locus YDL185W, strain tfp1, stronger effect = lower value 1.02 | S. cerevisiae deletion strains, locus YDL192W, strain arf1, stronger effect = lower value 1.02 | S. cerevisiae deletion strains, locus YDR101C, strain arx1, stronger effect = lower value 1.01 | S. cerevisiae deletion strains, locus YDR150W, strain NUM1, stronger effect = lower value 1.01 | S. cerevisiae deletion strains, locus YDR162C, strain NBP2, stronger effect = lower value 1.01 | S. cerevisiae deletion strains, locus YDR318W, strain mcm21, stronger effect = lower value 1.01 | S. cerevisiae deletion strains, locus YDR388W, stronger effect = lower value 1.01 | S. cerevisiae deletion strains, locus YDR502C, strain sam2, stronger effect = lower value 1.01 | S. cerevisiae deletion strains, locus YEL061C, strain CIN8, stronger effect = lower value 1.01 | S. cerevisiae deletion strains, locus YER110C, stronger effect = lower value 1.02 | S. cerevisiae deletion strains, locus YER155C, strain BEM2, stronger effect = lower value 1.01 | S. cerevisiae deletion strains, locus YER167W, strain BCK2, stronger effect = lower value 1.02 | S. cerevisiae deletion strains, locus YGL078C, strain dbp3, stronger effect = lower value 1.02 | S. cerevisiae deletion strains, locus YGL086W, strain mad1, stronger effect = lower value 1.02 | S. cerevisiae deletion strains, locus YGL248W, strain PDE1, stronger effect = lower value 1.01 | S. cerevisiae deletion strains, locus YGR078C, strain PAC10, stronger effect = lower value 1.01 | S. cerevisiae deletion strains, locus YGR135W, strain pre9, stronger effect = lower value 1.01 | S. cerevisiae deletion strains, locus YGR229C, strain SMI1, stronger effect = lower value 1 | S. cerevisiae deletion strains, locus YGR252W, strain gcn5, stronger effect = lower value 1 | S. cerevisiae deletion strains, locus YHR030C, strain SLT2, stronger effect = lower value 1.01 | S. cerevisiae deletion strains, locus YHR079C, strain IRE1 (second series), stronger effect = lower value 1.01 | S. cerevisiae deletion strains, locus YHR094C, strain hxt1, stronger effect = lower value 1.01 | S. cerevisiae deletion strains, locus YHR129C, strain ARP1, stronger effect = lower value 1.01 | S. cerevisiae deletion strains, locus YHR200W, strain rpn10, stronger effect = lower value 1.01 | S. cerevisiae deletion strains, locus YIL066C, strain RNR3, stronger effect = lower value 1 | S. cerevisiae deletion strains, locus YIL073C, strain SPO22, stronger effect = lower value 1.07 | S. cerevisiae deletion strains, locus YIL125W, strain kgd1, stronger effect = lower value 1.02 | S. cerevisiae deletion strains, locus YIR030C, strain dcg1, stronger effect = lower value 1.01 | S. cerevisiae deletion strains, locus YJL095W, strain BCK1, stronger effect = lower value 1.02 | S. cerevisiae deletion strains, locus YJL134W, strain LCB3, stronger effect = lower value 1 | S. cerevisiae deletion strains, locus YJL168C, strain set2, stronger effect = lower value 1 | S. cerevisiae deletion strains, locus YJL187C, strain SWE1 (second series), stronger effect = lower value 1.01 | S. cerevisiae deletion strains, locus YJR043C, strain POL32, stronger effect = lower value 1.02 | S. cerevisiae deletion strains, locus YJR075W, strain HOC1, stronger effect = lower value 1.02 | S. cerevisiae deletion strains, locus YKL009W, strain mrt4, stronger effect = lower value 1.03 | S. cerevisiae deletion strains, locus YKL068W, stronger effect = lower value 1.01 | S. cerevisiae deletion strains, locus YKL085W, strain MDH1 (second series), stronger effect = lower value 1.01 | S. cerevisiae deletion strains, locus YKL085W, strain MDH1, stronger effect = lower value 1.01 | S. cerevisiae deletion strains, locus YKL190W, strain CNB1, stronger effect = lower value 1.01 | S. cerevisiae deletion strains, locus YKR001C, strain vps1, stronger effect = lower value 1.04 | S. cerevisiae deletion strains, locus YLR039C, strain RIC1, stronger effect = lower value 1.07 | S. cerevisiae deletion strains, locus YLR058C, strain SHM2, stronger effect = lower value 1.01 | S. cerevisiae deletion strains, locus YLR102C, strain apc9, stronger effect = lower value 1.01 | S. cerevisiae deletion strains, locus YLR262C, strain YPT6, stronger effect = lower value 1.07 | S. cerevisiae deletion strains, locus YLR268W, strain sec22, stronger effect = lower value 1.01 | S. cerevisiae deletion strains, locus YLR330W, strain CHS5, stronger effect = lower value 1.01 | S. cerevisiae deletion strains, locus YLR342W, strain FKS1 (second series), stronger effect = lower value 1.01 | S. cerevisiae deletion strains, locus YLR371W, strain rom2, stronger effect = lower value 1.01 | S. cerevisiae deletion strains, locus YLR418C, strain cdc73, stronger effect = lower value 1.01 | S. cerevisiae deletion strains, locus YML016C, strain PPZ1, stronger effect = lower value 1.01 | S. cerevisiae deletion strains, locus YML032C, strain rad52, stronger effect = lower value 1.04 | S. cerevisiae deletion strains, locus YML124C, strain tub3, stronger effect = lower value 1.02 | S. cerevisiae deletion strains, locus YMR078C, strain ctf18, stronger effect = lower value 1.02 | S. cerevisiae deletion strains, locus YMR223W, strain ubp8, stronger effect = lower value 1.02 | S. cerevisiae deletion strains, locus YMR263W, strain SAP30, stronger effect = lower value 1.01 | S. cerevisiae deletion strains, locus YMR307W, strain GAS1, stronger effect = lower value 1.03 | S. cerevisiae deletion strains, locus YNL067W, strain RPL9B, stronger effect = lower value 1.01 | S. cerevisiae deletion strains, locus YNL128W, strain TEP1, stronger effect = lower value 1.01 | S. cerevisiae deletion strains, locus YNL153C, strain GIM3, stronger effect = lower value 1.01 | S. cerevisiae deletion strains, locus YNL233W, strain BNI4, stronger effect = lower value 1 | S. cerevisiae deletion strains, locus YNL250W, strain rad50, stronger effect = lower value 1.01 | S. cerevisiae deletion strains, locus YNL271C, strain bni1, stronger effect = lower value 1.01 | S. cerevisiae deletion strains, locus YNL298W, strain CLA4, stronger effect = lower value 1.02 | S. cerevisiae deletion strains, locus YNL307C, strain MCK1, stronger effect = lower value 1.01 | S. cerevisiae deletion strains, locus YNL322C, strain KRE1, stronger effect = lower value 1.01 | S. cerevisiae deletion strains, locus YNR052C, strain pop2, stronger effect = lower value 1.02 | S. cerevisiae deletion strains, locus YOL006C, strain TOP1, stronger effect = lower value 1.09 | S. cerevisiae deletion strains, locus YOL012C, strain htz1 1.25 | S. cerevisiae deletion strains, locus YOL147C, strain pex11, stronger effect = lower value 1.01 | S. cerevisiae deletion strains, locus YOR061W, strain CKA2, stronger effect = lower value 1.01 | S. cerevisiae deletion strains, locus YOR069W, strain VPS5, stronger effect = lower value 1 | S. cerevisiae deletion strains, locus YOR136W, strain idh2, stronger effect = lower value 1.02 | S. cerevisiae deletion strains, locus YOR144C, strain elg1, stronger effect = lower value 1.02 | S. cerevisiae deletion strains, locus YOR184W, strain ser1, stronger effect = lower value 1.03 | S. cerevisiae deletion strains, locus YOR316C, strain cot1, stronger effect = lower value 1.02 | S. cerevisiae deletion strains, locus YPL055C, strain LGE1, stronger effect = lower value 1.02 | S. cerevisiae deletion strains, locus YPL241C, strain CIN2, stronger effect = lower value 1 | S. cerevisiae deletion strains, locus YPR119W, strain clb2, stronger effect = lower value 1.01 | S. cerevisiae deletion strains, locus YPR141C, strain kar3, stronger effect = lower value 1.03 | S. cerevisiae deletion strains, locus YPR163C, strain tif3, stronger effect = lower value 1.02 | S. cerevisiae deletion strains, locus YPR167C, strain met16, stronger effect = lower value 1.02 | S. cerevisiae deletion strains, strain wtn01, stronger effect = lower value 1.01 | S. cerevisiae strains, strain wild type, stronger effect = lower value 0.999
